Source: PubChem BioAssay (Tox21)
Values joined by “and” are separate entries in the source; they are usually repeats but may differ in a detail not shown here. Equal values may be shown once. Inconclusive results are not listed. Entries that show only a call come without a potency. More than one record can exist for a structure, and the calls need not agree. Active and inactive are the calls of the source. Unless noted, the call rests on the fitted dose curve; in most records, active means well fitted curve in the direction sought with a large enough effect in the repeat runs; inconclusive means weak or mixed curves; inactive means no such curve, though single readings can be large; an effect the other way counts as inactive or inconclusive.

Key:
[1] = A CellTox Green Cytotoxicity Assay to monitor cytotoxicity in HepG2 cells - 32 hour (AID 1224883); further: nearly all actives have a fitted effect of over 50% in size; further: potency means the concentration at half of the fitted maximal effect
Summary of the method: (§1)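 Nonlytic assay: viable cells exclude the dye, so fluorescence scales with cell death. HepG2 at 600 cells/well, compounds added after 5 h, signal read across 40 h.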

[2] = qHTS RealTime-Glo MT Cell Viability Assay in HepG2 cells - 16 hour (AID 1224885); further: nearly all actives have a fitted effect of over 50% in size; further: potency means the concentration at half of the fitted maximal effect
Summary of the method: (§2)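 HepG2 suspension premixed with RealTime-Glo reagents is plated at 600 cells per well and left 5 h at 37 C/5% CO2. Compounds in DMSO then go in, and bioluminescence reflecting viable cell number is recorded over 40 h.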

[3] = qHTS RealTime-Glo MT Cell Viability Assay in HEK293 cells - 24 hour (AID 1224886); further: nearly all actives have a fitted effect of over 50% in size; further: potency means the concentration at half of the fitted maximal effect
Summary of the method: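 Reads taken at 0, 8, 16, 24, 32 and 40 h from the same wells. HEK293 cells (600/well) carried RealTime-Glo reagents from seeding, with compound added after a 5 h settle at 37 C.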

[4] = qHTS assay to identify small molecule antagonists of the androgen receptor (AR) signaling pathway using the MDA cell line in the presence of 0.5 nM R1881 - cell viability counter screen (AID 1259242); further: nearly all actives have a fitted effect of over 45% in size; further: potency means the concentration at half of the fitted maximal effect
Summary of the method: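 R1881 at 0.5 nM final stimulated MDA-kb2 cells during 16 hr compound treatment at 37C. Cytotoxicity read: CellTiter-Fluor fluorescence after 30 min.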

[5] = qHTS assay to identify small molecule HDAC inhibitors (AID 1259364); further: potency means the concentration at half of the fitted maximal effect;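 further: wild-type HCT-116 cells with endogenous class I/II HDAC activity; nearly all actives have a fitted effect of over 45% in size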
Summary of the method: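 Relative class I and II HDAC activity is taken from the luminogenic signal in HCT-116 cells, with compound exposure 2 hr and reagent development 30 min at room temperature.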

[6] = qHTS assay to identify small molecule HDAC inhibitors - cell viability counter screen (AID 1259365); further: series mostly up to about 92 µM; nearly all actives have a fitted effect of over 50% in size
Summary of the method: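 Wild-type HCT-116 cells, 1,500/well, cultured overnight, then compound-treated 2 h at 37 C. Viability measured as ATP luminescence with CellTiter-Glo after 30 min at room temperature.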

[7] = qHTS assay to identify small molecule agonists of the sonic hedgehog signaling (Shh) pathway - cell viability counter screen (AID 1259366); further: nearly all actives have a fitted effect of over 50% in size; further: potency means the concentration at half of the fitted maximal effect
Summary of the method: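 NIH/3T3-derived Gli1-Luc reporter cells, 2,000 per well, received compound after 4 h and were treated about 23 h at 37C. Viability measured in the same wells by CellTiter-Fluor fluorescence after 1 h.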

[8] = qHTS assay to identify small molecule antagonists of the sonic hedgehog signaling (Shh) pathway - cell viability counter screen (AID 1259367); further: nearly all actives have a fitted effect of over 55% in size; further: potency means the concentration at half of the fitted maximal effect
Summary of the method: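 Cells: 3T3 Gli1-Luc, 2,000/well, 4 hr pre-incubation. Compounds in DMSO, then conditioned medium. Incubation 24 hr, 37C, 5% CO2. CellTiter-Fluor at 23 hr, 1 hr, fluorescence.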

[9] = qHTS assay to identify small molecule agonists of the sonic hedgehog signaling (Shh) pathway (AID 1259368; calls by dose curve;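 further: NIH/3T3-derived 3T3Gli1-Luc cells carrying a stable Gli1-driven firefly luciferase reporter; series mostly up to about 92 µM; nearly all actives have a fitted effect of over 15% in size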)
Summary of the method: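 Mouse fibroblast (NIH/3T3) reporter cells with stably integrated Gli1-Luc were treated 24 hr with compound; firefly luciferase luminescence served as the read-out.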

[10] = A CellTox Green Cytotoxicity Assay to monitor cytotoxicity in HEK293 cells - 8 hour (AID 1224884); further: nearly all actives have a fitted effect of over 35% in size; further: potency means the concentration at half of the fitted maximal effect
Summary of the method: (§3)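 Seeding of HEK293 cells together with cytotoxicity dye preceded a 5 h incubation at 37 C/5% CO2. Test compounds in DMSO were then added and fluorescence monitored across 40 h.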

[11] = qHTS RealTime-Glo MT Cell Viability Assay in HEK293 cells - 8 hour (AID 1224887); further: nearly all actives have a fitted effect of over 50% in size; further: potency means the concentration at half of the fitted maximal effect
Summary of the method: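 Tox21 screen in HEK293 using RealTime-Glo MT chemistry, with cells and reagent co-dispensed. Luminescence proportional to viable cell number was captured at intervals during 40 h compound exposure at 37 C.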

[12] = A CellTox Green Cytotoxicity Assay to monitor cytotoxicity in HEK293 cells - 16 hour (AID 1224888); further: nearly all actives have a fitted effect of over 35% in size; further: potency means the concentration at half of the fitted maximal effect
Summary of the method: as §3

[13] = qHTS RealTime-Glo MT Cell Viability Assay in HepG2 cells - 0 hour (AID 1224889); further: nearly all actives have a fitted effect of over 50% in size
Summary of the method: as §2

[14] = A CellTox Green Cytotoxicity Assay to monitor cytotoxicity in HepG2 cells - 8 hour (AID 1224890); further: nearly all actives have a fitted effect of over 45% in size; further: potency means the concentration at half of the fitted maximal effect
Summary of the method: as §1

[15] = qHTS assay to identify small molecule antagonists of the estrogen receptor alpha (ER-alpha) signaling pathway using the BG1 cell line in the presence of 0.1 nM 17-beta-estradiol - cell viability counter screen (AID 1259241); further: nearly all actives have a fitted effect of over 40% in size; further: potency means the concentration at half of the fitted maximal effect
Summary of the method: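 VM7Luc4E2 cells (endogenous full-length ER-alpha, 4xERE-luciferase), cultured 5 days in charcoal-stripped serum, exposed to compounds with 0.1 nM 17beta-estradiol (final) for 22 hr at 37C. Viability read in same wells as live-cell protease fluorescence after 30 min.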

[16] = molecular target: Estrogen receptor (Homo sapiens) (UniProt P03372); test: qHTS assay to identify small molecule antagonists of the estrogen receptor alpha (ER-alpha) signaling pathway using the BG1 cell line in the presence of 0.1 nM 17-beta-estradiol (AID 1259244); further: nearly all actives have a fitted effect of over 50% in size; further: potency means the concentration at half of the fitted maximal effect
Sequence of Estrogen receptor (Homo sapiens) (P03372 whole entry, looked up): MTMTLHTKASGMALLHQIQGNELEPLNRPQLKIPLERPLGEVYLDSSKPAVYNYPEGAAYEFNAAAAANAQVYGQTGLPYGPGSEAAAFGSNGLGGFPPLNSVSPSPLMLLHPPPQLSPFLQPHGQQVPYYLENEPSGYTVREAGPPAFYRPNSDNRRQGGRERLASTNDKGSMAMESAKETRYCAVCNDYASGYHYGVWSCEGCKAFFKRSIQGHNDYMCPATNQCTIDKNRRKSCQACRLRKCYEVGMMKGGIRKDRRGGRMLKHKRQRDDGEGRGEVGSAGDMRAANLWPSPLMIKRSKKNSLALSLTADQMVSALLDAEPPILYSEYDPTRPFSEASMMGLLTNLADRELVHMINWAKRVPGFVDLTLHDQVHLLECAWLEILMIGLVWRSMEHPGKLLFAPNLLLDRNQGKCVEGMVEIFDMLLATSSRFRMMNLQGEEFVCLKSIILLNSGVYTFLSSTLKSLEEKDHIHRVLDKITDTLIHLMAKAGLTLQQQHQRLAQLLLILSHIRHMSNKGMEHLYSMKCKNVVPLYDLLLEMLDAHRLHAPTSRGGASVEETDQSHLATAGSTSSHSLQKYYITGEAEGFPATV
Summary of the method: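 VM7Luc4E2; 4xERE-luciferase; 0.1 nM E2 final; 22 h co-incubation, 37C; ONE-Glo luminescence after 30 min at room temperature.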

[17] = A CellTox Green Cytotoxicity Assay to monitor cytotoxicity in HepG2 cells - 0 hour (AID 1224882); further: nearly all actives have a fitted effect of over 35% in size
Summary of the method: as §1

[18] = qHTS assay to identify small molecule phospholipidosis (PLD) inducers (AID 1259344; active means well fitted curve in the direction sought with a large enough effect; an effect the other way counts as inactive or inconclusive; further: potency means the concentration at half of the fitted maximal effect)
Summary of the method: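 Phospholipidosis is scored by imaging LipidTOX-stained pits in HepG2 cells exposed to compound for 24 h at 37 C; pit counts and integrated intensities per well and per cell serve as outputs.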

[19] = molecular target: Androgen receptor (Homo sapiens) (UniProt P10275); test: qHTS assay to identify small molecule antagonists of the androgen receptor (AR) signaling pathway using the MDA cell line in the presence of 0.5 nM R1881 (AID 1259243); further: nearly all actives have a fitted effect of over 50% in size
Sequence of Androgen receptor (Homo sapiens) (P10275 whole entry, looked up): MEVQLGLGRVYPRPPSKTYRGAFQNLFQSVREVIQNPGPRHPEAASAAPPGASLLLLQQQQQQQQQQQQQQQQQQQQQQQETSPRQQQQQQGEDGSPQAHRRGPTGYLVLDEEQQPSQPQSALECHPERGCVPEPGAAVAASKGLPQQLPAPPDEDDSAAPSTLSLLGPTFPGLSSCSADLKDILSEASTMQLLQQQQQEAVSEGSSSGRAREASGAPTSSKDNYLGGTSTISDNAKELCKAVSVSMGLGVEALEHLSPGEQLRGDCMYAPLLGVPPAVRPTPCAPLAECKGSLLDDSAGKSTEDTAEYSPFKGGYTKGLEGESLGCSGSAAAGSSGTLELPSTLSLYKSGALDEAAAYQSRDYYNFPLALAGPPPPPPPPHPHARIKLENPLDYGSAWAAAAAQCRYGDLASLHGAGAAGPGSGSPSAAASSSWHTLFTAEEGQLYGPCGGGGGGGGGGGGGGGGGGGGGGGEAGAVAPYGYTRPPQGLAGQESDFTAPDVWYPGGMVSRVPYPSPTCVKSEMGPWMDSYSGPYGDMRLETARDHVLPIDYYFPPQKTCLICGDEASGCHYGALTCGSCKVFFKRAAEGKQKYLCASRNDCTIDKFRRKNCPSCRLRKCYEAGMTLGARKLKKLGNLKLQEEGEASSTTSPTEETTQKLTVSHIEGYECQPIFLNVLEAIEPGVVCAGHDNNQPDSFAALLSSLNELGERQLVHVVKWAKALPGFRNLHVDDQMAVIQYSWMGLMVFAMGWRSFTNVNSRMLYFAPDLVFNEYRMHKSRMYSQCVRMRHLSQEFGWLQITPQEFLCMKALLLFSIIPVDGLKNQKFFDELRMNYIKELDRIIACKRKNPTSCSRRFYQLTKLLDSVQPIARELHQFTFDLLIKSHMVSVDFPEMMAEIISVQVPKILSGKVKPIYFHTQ
Summary of the method: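 We exposed MDA-kb2 cells to compounds under 0.5 nM R1881 stimulation for 16 hr at 37C and quantified MMTV-driven luciferase by luminescence.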

SMILES	Potency [1]	Potency [2]	Potency [3]	Potency [4]	Potency [5]	Potency [6]	Potency [7]	Potency [8]	outcome [9]	Potency [10]	Potency [11]	Potency [12]	Potency [13]	Potency [14]	Potency [15]	Potency [16]	Potency [17]	Potency [18]	Potency [19]
COc1ccc(OC(F)(F)F)cc1CN[C@H]1CCCN[C@H]1c1ccccc1	49 µM (active)	54.9 µM (active)	43.6 µM (active)	48.6 µM (active)	inactive	inactive	48.6 µM (active)	61.1 µM (active)	inactive										
Nc1c2c(nc3ccccc13)CCCC2	inactive	inactive	inactive	inactive	inactive		inactive	inactive	inactive	inactive	inactive	inactive	inactive	inactive	inactive	inactive			
O=C1O[C@H]([C@@H](O)CO)C(O)=C1O	inactive	inactive	inactive	inactive	inactive		inactive	inactive	inactive	inactive	inactive	inactive		inactive	inactive		inactive	inactive	
CC12CCC(CC1)C(C)(C)O2	inactive	inactive	inactive	inactive	inactive	inactive	inactive	inactive	inactive	inactive	inactive	inactive	inactive	inactive	inactive	inactive		inactive	
CN[C@H]1CC[C@@H](c2ccc(Cl)c(Cl)c2)c2ccccc21	19 µM (active)	23.9 µM (active)	21.3 µM (active)		inactive		inactive	inactive	inactive				inactive		inactive			2.82 µM (active)	
OC[C@H]1O[C@H](O[C@]2(CCl)O[C@H](CCl)[C@@H](O)[C@@H]2O)[C@H](O)[C@@H](O)[C@H]1Cl	inactive	inactive	inactive	inactive	inactive		inactive	inactive	inactive	inactive	inactive	inactive		inactive	inactive		inactive		
CCCCNC(=O)NS(=O)(=O)c1ccc(C)cc1	inactive	inactive	inactive	inactive	inactive	inactive	inactive	inactive	inactive	inactive	inactive	inactive	inactive	inactive	inactive			inactive	
CC1(C)O[C@@H]2C[C@H]3[C@@H]4CCC5=CC(=O)C=C[C@]5(C)[C@@]4(F)[C@@H](O)C[C@]3(C)[C@]2(C(=O)CO)O1	inactive	inactive	inactive	inactive	inactive	inactive	inactive	inactive	inactive	inactive and 9.52 µM (active)	inactive			inactive	inactive		inactive	inactive	
CN1CCc2cccc3c2[C@H]1Cc1ccc(O)c(O)c1-3	inactive	49.5 µM (active) and 18.3 µM (active) and 23.9 µM (active)	14 µM (active) and 8.17 µM (active) and 23.9 µM (active)	55 µM (active) and 22.8 µM (active)	inactive	inactive	27.6 µM (active) and 22.8 µM (active)	30.9 µM (active) and 18.1 µM (active) and 21.1 µM (active)	inactive	inactive	24.8 µM (active) and 14.5 µM (active)	inactive	inactive	inactive	49.1 µM (active) and 20.4 µM (active)	49.1 µM (active) and 11.9 µM (active)		inactive	
O=C1NC(=O)C(c2ccccc2)(c2ccccc2)N1	inactive and 21.3 µM (active)	inactive	inactive	inactive	inactive		inactive	inactive	inactive	inactive and 21.3 µM (active)	inactive			inactive and 23.9 µM (active)	inactive			inactive	
COc1cccc(O)c1O	inactive	inactive		inactive	inactive		63.5 µM (active)	56.6 µM (active)	inactive	inactive		inactive		inactive		inactive	inactive		inactive
CN(N=O)C(=O)N[C@@H]1[C@@H](O)[C@H](O)[C@@H](CO)O[C@@H]1O	inactive	inactive	inactive	inactive	inactive	inactive	inactive	inactive	inactive	inactive	inactive	inactive	inactive	inactive	inactive	inactive		inactive	
CC/C(=C(\c1ccccc1)c1ccc(OCCN(C)C)cc1)c1ccccc1	43.6 µM (active) [middle of 5 runs]	43.6 µM (active) [middle of 5 runs]	24.5 µM (active) [middle of 5 runs]	61.1 µM (active) [middle of 4 runs]	inactive	inactive			inactive	44 µM (active) [middle of 5 runs]	39.2 µM (active) [middle of 4 runs]	39.2 µM (active) [middle of 5 runs]		55.3 µM (active) and 54.9 µM (active) and 49 µM (active)				11.2 µM (active)	
CC(C)c1c(C(=O)Nc2ccccc2)c(-c2ccccc2)c(-c2ccc(F)cc2)n1CC[C@@H](O)C[C@@H](O)CC(=O)O	2.98 µM (active) and 10.2 µM (active) and 6.01 µM (active)	inactive	inactive	inactive	inactive		inactive	inactive	inactive	inactive		inactive	inactive	inactive	inactive			inactive	
CCCCC(CC)C(=O)O (stereo not drawn)	inactive	inactive	inactive	inactive	inactive	inactive	inactive	inactive	inactive	inactive	inactive	inactive		inactive	inactive		inactive		
O=CC(=O)c1ccccc1	inactive	inactive	inactive	inactive	inactive		inactive	inactive	inactive	inactive	inactive	inactive		inactive	inactive	inactive			
O=C(O)c1ccccc1	inactive	inactive	inactive	inactive	inactive	inactive	inactive	inactive	inactive	inactive	inactive	inactive	inactive	inactive	inactive	inactive			
C=C(C)C(=O)OCC(C)O (stereo not drawn)	inactive	inactive	inactive	inactive	inactive		inactive	inactive	inactive	inactive	inactive	inactive	inactive	inactive	inactive	inactive			
O=C(Nc1ncc([N+](=O)[O-])s1)c1cccs1	inactive	inactive	inactive		0.422 µM (active)		inactive			inactive	inactive	inactive		inactive		inactive		inactive	
F[B-](F)(F)F	inactive	inactive	inactive	inactive	inactive	inactive	inactive	inactive	inactive	inactive	inactive	inactive		inactive	inactive		inactive		
